Source: PubChem BioAssay (Tox21)
Several values for one entry are separate records, joined by “and”; a condition that tells them apart may be missing. Identical values can stand only once. Results filed as inconclusive are left out. Activity calls are given as the source filed them. Unless noted, the call rests on the fitted dose curve; in most records, active means well fitted curve in the direction sought with a large enough effect in the repeat runs; inconclusive means weak or mixed curves; inactive means no such curve, though single readings can be large; an effect the other way counts as inactive or inconclusive.

Experiments:
[1] = qHTS assay for small molecule agonists of the p53 signaling pathway (AID 651631; calls by dose curve; further: nearly all actives have a fitted effect of over 15% in size; further: potency means the concentration at half of the fitted maximal effect)
How it was run: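 Quantitative high-throughput format: 4,000 p53RE-bla HCT-116 cells/well, 5 h pre-incubation, 16 h compound exposure at 37 °C, 2 h room-temperature substrate step, fluorescence intensity measured.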

[2] = qHTS assay for small molecules that induce genotoxicity in human embryonic kidney cells expressing luciferase-tagged ATAD5 (AID 651632); further: nearly all actives have a fitted effect of over 15% in size
How it was run: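 A rise in luciferase signal from ATAD5-tagged HEK293T cells marks genetic stress. Cells were exposed to compounds for 16 hr at 37C, 5% CO2, then luciferase was quantified after a 30 min room-temperature incubation with Amplite.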

[3] = qHTS assay for small molecule agonists of the p53 signaling pathway - cell viability (AID 651633; calls by dose curve;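 further: p53RE-bla HCT reporter cells with a stable beta-lactamase p53 reporter; series mostly up to about 83 µM; nearly all actives have a fitted effect of over 30% in size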)
How it was run: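 p53RE-bla cells were treated with compound for 16 hours at 37 C. Cytotoxicity was then measured as CellTiter-Glo luminescence after 30 min at room temperature.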

[4] = qHTS assay for small molecule disruptors of the mitochondrial membrane potential - cell viability (AID 720634; calls by dose curve;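 further: human HepG2 liver cancer cells; series mostly up to about 83 µM; nearly all actives have a fitted effect of over 20% in size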)
How it was run: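 Cytotoxicity was quantified from ATP content by CellTiter-Glo luminescence in the same wells as the MMP dye read-out. HepG2 (2,000 cells/well) were plated overnight and exposed to compounds for 1 hr at 37 C.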

[5] = qHTS assay to test for compound auto fluorescence at 590 nm (red) in HepG2 cells (AID 720674)
How it was run: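 HepG2 cells, 2,000 per well in MEM with 10% FBS, attached overnight at 37 C, then got 23 nL compound or DMSO. After 1 hr at 37 C, 5% CO2, red fluorescence was read at 540/590 nm against Rose Bengal sodium as reference.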

[6] = qHTS assay to test for compound auto fluorescence at 535 nm (green) in HepG2 cells (AID 720675)
[7] = qHTS assay to test for compound auto fluorescence at 460 nm (blue) in HEK293 cells (AID 720678)
How it was run: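 Measured: blue fluorescence (Ex 405/Em 460 nm) of compound-treated HEK293 cells, incubated overnight at 37C with 5% CO2 and scaled to triamterene equivalents.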

[8] = qHTS assay to test for compound auto fluorescence at 590 nm (red) in HEK293 cells (AID 720679)
How it was run: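 Using HEK293 cells at 2,000 per well, the screen added 23 nL of each compound after cell attachment and incubated overnight (37C, 5% CO2). The plate reader then captured red-label fluorescence, Ex/Em 540/590nm.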

[9] = qHTS assay to test for compound auto fluorescence at 535 nm (green) in HEK293 cells (AID 720680)
[10] = qHTS assay to test for compound auto fluorescence at 460 nm (blue) in HEK293 cell free culture (AID 720681)
How it was run: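 Compounds were added to cell-free DMEM with 10% FBS and fluorescence read directly. The blue channel used 405 nm excitation and 460 nm emission, with triamterene as the reference fluorophore.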

[11] = qHTS assay to test for compound auto fluorescence at 535 nm (green) in HEK293 cell free culture (AID 720682)
How it was run: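 Measurement is a direct plate read of green fluorescence (485 nm in, 535 nm out) after compound addition to serum-supplemented DMEM lacking cells, with fluorescein used to express intensities.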

[12] = qHTS assay to test for compound auto fluorescence at 590 nm (red) in HEK293 cell free culture (AID 720683)
How it was run: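 Cell-free wells of DMEM with 10% FBS received compound, and intrinsic fluorescence was read at excitation/emission 540/590 nm. Values expressed as equivalence to Rose Bengal sodium.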

[13] = qHTS assay to test for compound auto fluorescence at 460 nm (blue) in HepG2 cell free culture (AID 720685)
How it was run: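 Cell-free plates of MEM plus 10% FBS received 23 nL compound or DMSO vehicle; blue-channel (405/460 nm) intensity scored against triamterene as reference fluorophore.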

[14] = qHTS assay to test for compound auto fluorescence at 535 nm (green) in HepG2 cell free culture (AID 720686)
[15] = qHTS assay to test for compound auto fluorescence at 460 nm (blue) in HepG2 cells (AID 720687)
How it was run: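 HepG2 cells in MEM with 10% FBS, attached overnight at 37 C, were exposed to compound or DMSO for 1 hr at 37 C, 5% CO2. Blue fluorescence was read at 405/460 nm, with triamterene as reference fluorophore.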

[16] = target: Glucocorticoid receptor (Homo sapiens) (UniProt P04150); experiment: qHTS assay to identify small molecule agonists of the glucocorticoid receptor (GR) signaling pathway (AID 720691; active means well fitted activation curve with a large enough effect in the signal ratio in the repeat runs, not every such curve was filed as active; the % refers to the signal ratio)
Sequence of Glucocorticoid receptor (Homo sapiens) (P04150 whole entry, looked up): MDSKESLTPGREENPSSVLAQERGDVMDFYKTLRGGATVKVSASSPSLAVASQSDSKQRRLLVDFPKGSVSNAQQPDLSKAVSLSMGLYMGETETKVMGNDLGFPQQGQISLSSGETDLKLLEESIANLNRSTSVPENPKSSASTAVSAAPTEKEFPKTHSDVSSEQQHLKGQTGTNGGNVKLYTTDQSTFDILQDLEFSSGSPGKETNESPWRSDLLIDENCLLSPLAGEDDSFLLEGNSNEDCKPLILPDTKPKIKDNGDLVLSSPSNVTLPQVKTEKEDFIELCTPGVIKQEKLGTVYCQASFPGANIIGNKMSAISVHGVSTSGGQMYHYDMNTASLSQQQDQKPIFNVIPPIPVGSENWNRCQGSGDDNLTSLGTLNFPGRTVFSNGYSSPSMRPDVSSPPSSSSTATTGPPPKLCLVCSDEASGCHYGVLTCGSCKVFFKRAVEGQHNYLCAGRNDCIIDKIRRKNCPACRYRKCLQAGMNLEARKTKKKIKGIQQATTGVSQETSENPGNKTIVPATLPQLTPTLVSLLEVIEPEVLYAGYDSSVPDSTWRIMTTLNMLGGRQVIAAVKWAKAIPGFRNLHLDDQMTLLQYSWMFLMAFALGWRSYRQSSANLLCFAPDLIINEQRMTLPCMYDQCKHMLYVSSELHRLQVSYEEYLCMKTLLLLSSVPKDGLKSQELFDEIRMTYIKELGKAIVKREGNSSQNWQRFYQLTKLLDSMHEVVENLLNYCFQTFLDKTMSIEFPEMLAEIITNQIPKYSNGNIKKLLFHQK
How it was run: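 Agonist-mode qHTS in HeLa cells stably expressing a glucocorticoid-response-element beta-lactamase reporter. Fluorescence intensity read with FRET substrate (2 h, room temperature) after 18 h compound treatment at 37 C.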

[17] = qHTS assay for small molecules that induce genotoxicity in human embryonic kidney cells expressing luciferase-tagged ATAD5 - cell viability (AID 651634; calls by dose curve; further: nearly all actives have a fitted effect of over 25% in size)
How it was run: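 Cytotoxicity counter-readout: after 15.5 hr compound treatment at 37C, live-cell protease activity in ATAD5-luciferase HEK293T cells measured by CellTiter-Fluor fluorescence, 30 min development at 37C.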

[18] = qHTS assay to test for compound auto fluorescence at 590 nm (red) in HepG2 cell free culture (AID 720684)
How it was run: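 Rose Bengal sodium served as the reference for red signal. Test compounds were dispensed into serum-containing MEM (10% FBS) without cells, and plates were read at 540/590 nm.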

[19] = qHTS assay for small molecule disruptors of the mitochondrial membrane potential (AID 720635); further: potency means the concentration at half of the fitted maximal effect
How it was run: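 HepG2 cells exposed to compound 1 hr at 37C, then Mito-MPS dye 30 min. Ratio read of aggregate (540/590 nm) versus monomer (490/535 nm) fluorescence.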

[20] = target: Glucocorticoid receptor (Homo sapiens) (UniProt P04150); experiment: qHTS assay to identify small molecule antagonists of the glucocorticoid receptor (GR) signaling pathway (AID 720692; active means well fitted inhibition curve with a large enough effect in the signal ratio in the repeat runs, not every such curve was filed as active; the % refers to the signal ratio)
How it was run: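 Inhibition of dexamethasone-driven (5 nM final) beta-lactamase expression was measured in GRE-reporter HeLa cells over 18 h at 37C. Fluorescence was read after 2 h with the B/G FRET substrate at room temperature.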

Measured: Potency

CC(CN=Cc1ccccc1O)N=Cc1ccccc1O (centres undefined)
inactive: [1] | [2] | [3] | [4] | [5] | [6] | [7] | [8] | [9] | [10] | [11] | [12] | [13] | [14] | [15] | [16]

CCC(CC)C(=O)O
inactive: [1] | [2] | [3] | [17] | [5] | [6] | [7] | [8] | [9] | [10] | [12] | [18] | [13] | [14] | [15] | [16]

NC(=O)c1ccccc1C(N)=O
inactive: [1] | [2] | [3] | [4] | [5] | [6] | [7] | [8] | [9] | [10] | [11] | [12] | [18] | [13] | [14] | [15]
active: [19] 61.4 µM

Nc1nc(Cl)nc2c1ncn2[C@H]1C[C@H](O)[C@@H](CO)O1
active: [1] 841 nM and 341 nM
inactive: [2] | [3] | [4] | [19] | [5] | [6] | [7] | [8] | [9] | [10] | [11] | [12] | [13] | [14] | [15] | [16]

S=c1[nH][nH]c(=S)s1
inactive: [1] | [2] | [3] | [4] | [5] | [6] | [7] | [8] | [10] | [11] | [12] | [18] | [13] | [14] | [15] | [16] | [20]

COc1ccc(C(=O)Nc2ccccc2)cc1[N+](=O)[O-]
inactive: [1] | [2] | [3] | [17] | [5] | [6] | [7] | [8] | [9] | [10] | [11] | [12] | [18] | [13] | [14] | [15] | [16] | [20]

O=C(O)CNc1ccccc1
inactive: [1] | [2] | [17] | [4] | [19] | [5] | [6] | [7] | [8] | [9] | [10] | [11] | [13] | [14] | [15] | [16] | [20]

C[C@]12CCC(=O)C=C1[C@@H]1C[C@@H]1[C@H]1[C@@H]3[C@@H]4C[C@@H]4[C@@]4(CCC(=O)O4)[C@@]3(C)CC[C@@H]12
inactive: [1] | [2] | [17] | [6] | [7] | [8] | [10] | [11] | [18] | [13] | [14] | [15]

COC(=O)/C=C/C(C)=C\C=C\C(C)=C\C=C\C=C(C)\C=C\C=C(C)\C=C\C(=O)O
inactive: [1] | [2] | [17] | [4] | [5] | [6] | [7] | [8] | [9] | [10] | [11] | [13] | [14] | [15] | [16]

CC(C)NC(=O)c1ccccc1N
inactive: [1] | [2] | [17] | [6] | [7] | [8] | [9] | [10] | [11] | [12] | [18] | [13] | [14] | [15]

O=Cc1ccc([N+](=O)[O-])cc1
inactive: [1] | [2] | [17] | [4] | [19] | [5] | [6] | [7] | [8] | [9] | [10] | [11] | [12] | [18] | [13] | [14] | [15] | [16] | [20]

Cc1c(N=C=O)cccc1N=C=O
inactive: [1] | [2] | [17] | [19] | [5] | [6] | [7] | [8] | [10] | [11] | [12] | [13] | [14] | [15] | [16] | [20]

COc1cccc([C@H](O)C2CCN(CCc3ccc(F)cc3)CC2)c1OC
inactive: [1] | [2] | [17] | [4] | [5] | [6] | [7] | [8] | [9] | [10] | [11] | [12] | [18] | [13] | [14] | [15] | [16]

CCCCCCCCOCCCN
inactive: [1] | [2] | [17] | [5] | [6] | [7] | [8] | [9] | [10] | [11] | [12] | [13] | [14] | [15] | [16]

O=C(O)c1cccc(C(=O)O)c1C(=O)O
inactive: [1] | [2] | [17] | [4] | [5] | [6] | [7] | [8] | [9] | [10] | [11] | [12] | [18] | [13] | [14] | [15] | [16] | [20]
